# Methyltransferases – Primary Screen for Target Class Profiling of Small Molecule Inhibitors of Methyltransferases. purified enzyme, MTase-Glo SAH luminescence; hits give low values. calls only at 40 µM. 3.9% of 25,000 active; call rule not given here
#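 Each enzyme was assayed with SAM and its substrate. SAH formation detected by MTase-Glo luminescence; single-point 40 uM screen[…].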
# * hit, by the source's call; i = inactive; + = active, no number. Only a selection was taken, and hits are over-represented in it overall. On the % scale 0 is the no-effect control and ±100 the full control effect.
SMILES,Methyltransferases
CN1CCN(c2nc3cc(C(F)(F)F)ccc3n3cccc23)CC1,i
C=CCn1c(=O)c2ccc(C(=O)NC(C)C)cc2n2c(=O)n(CC(=O)Nc3ccccc3)nc12,i
COc1ccc(C)c2c1N[C@@H](c1ccc(Br)cc1)[C@H]1CC=C[C@@H]21,i
Cc1cccc(CN2C(=O)c3cc4ccccc4n3CC2(C)C(=O)NCCCOC(C)C)c1 (configuration not stated),i
CCn1c(=O)[nH]c2ccc3c(c21)C(=O)c1ccccc1C3=O,i
CCCC1c2cccn2CCN1C(=O)NCCCOC (configuration not stated),i
CCCOC(=O)Cn1c(=O)oc2cc(S(=O)(=O)NCC(C)c3ccccc3)ccc21 (configuration not stated),i
c1nc(NCC2CCOC2)c2cc(-c3ccc4c(c3)OCO4)ccc2n1 (configuration not stated),+
CCOC(=O)c1cc2n(n1)CC(C)(C(=O)NCCCOC(C)C)N(c1cccc(CC)c1)C2=O (configuration not stated),i
CCOC(=O)c1cc2n(n1)CC(C)(C(=O)NCc1ccccc1)N(Cc1ccc(F)cc1)C2=O (configuration not stated),i
CCC1Oc2ccc(NC(=O)Cc3ccc(OC)cc3)cc2CN(Cc2ccc3c(c2)OCO3)C1=O (configuration not stated),i
COc1ccccc1-c1nnc2n(Cc3ccc(F)cc3)c(=O)c3ccccc3n12,i
CN1CCN(c2ccc(C(=O)Nc3n[nH]c4ccc(Cc5cc(F)cc(F)c5)cc34)c(NC3CCOCC3)c2)CC1,i
CC(C)Cn1c(=O)c2ccccc2n2c(CCC(=O)NCc3ccccc3)nnc12,i
Cc1cnc(-c2cccnc2)n1CC1CCN(S(=O)(=O)c2ccccc2)CC1,i
CCCCCOc1ccc2c(-c3ccccc3)cc(=O)oc2c1,i
CCOc1cccc(C2c3cccn3-c3sc4c(c3CN2C(=O)Nc2ccc(OC)cc2OC)CCCC4)c1 (configuration not stated),i
COC(=O)c1ncn2c1C(=O)N(CCCc1ccccc1)C(C)(C(=O)NC1CCCCC1)C2 (configuration not stated),i
O=S(=O)(Nc1cc(Cl)c(Oc2cnc3ccccc3c2)c(Cl)c1)c1ccc(Cl)cc1Cl,+
O=C1COc2ccc(N3CCCC3)nc2CN1Cc1ccc(C(F)(F)F)cc1,i
COc1ccc(CN2C(=O)c3cc4ccccc4n3CC2(C)C(=O)NCCCOC(C)C)cc1 (configuration not stated),i
Cc1ccc(C)c(NC(=O)Cn2c(=O)oc3cc(S(=O)(=O)N4CCCCC4)ccc32)c1,i
CCN1CCN(Cc2ccc(-c3cc4c(NC(C)c5ccccc5)ncnc4[nH]3)cc2)CC1 (configuration not stated),+
CS(=O)(=O)c1cccc(CNc2nc(Nc3ccc4c(c3)CCC(=O)N4)ncc2C(F)(F)F)c1,+
CCCCN1C(=O)c2cc3ccccc3n2CC1(C)C(=O)NC1CCCCCC1 (configuration not stated),i
SMILES,Methyltransferases
CCCn1c(=O)c2cc(F)ccc2n2c(SCC(=O)Nc3cccc(C)c3)nnc12,i
Nc1nonc1-c1nc2cnccc2n1C1CCCCC1,+
CN1C(=O)c2cc(C(=O)NCc3ccccc3F)nn2CC1(C)C(=O)NC1CCCCC1 (configuration not stated),i
Cc1cccc(CSc2nnc3n(Cc4ccccc4)c(=O)c4ccccc4n23)c1,i
COC(=O)c1cc2n(n1)CC(C)(C(=O)NC1CCCCC1)N(c1ccc(F)cc1C)C2=O (configuration not stated),i
COc1ccc(CN2C(=O)c3cc4ccccc4n3CC2(C)C(=O)NCc2ccccc2)c(OC)c1 (configuration not stated),i
CCCC1c2ccc(C)n2CCN1C(=O)Nc1ccc(F)cc1F (configuration not stated),i
CC1(C(=O)NCc2ccccc2)Cn2nc(-c3ccccc3)cc2C(=O)N1CCCc1ccccc1 (configuration not stated),i
CC(C)CNC(=O)c1ccc2c(=O)n(CC(C)C)c3nn(Cc4ccccc4)c(=O)n3c2c1,i
Cc1c[nH]c2nccc(Oc3c(F)cc(Nc4cc(Cl)nc(N)n4)cc3F)c12,+
CC(C)[C@H](C(=O)Nc1ccc(C(=O)NO)cc1)c1ccccc1,+
COCCCN1C(=O)CSc2c(c3ccccc3n2C)C1C(=O)NCc1ccc(F)cc1 (configuration not stated),i

# Bioassay records (PubChem)
